Reference: PubChem BioAssay
Results with a measured potency or affinity are listed apart. Calls of active or inactive are those of the source. How the calls were made is not given here.

Each molecule was assayed against Plasmodium falciparum protein kinase 6 (PK6, PF3D7_1337100) (UniProt Q8IDW1) (assay: PfPK6 kinase inhibitors, biochemical, TCAMS library (AID 1159586)). Settings: recombinant PfPK6, Kinase-Glo ATP depletion luminescence.
Chain of Plasmodium falciparum protein kinase 6 (PK6, PF3D7_1337100) (Q8IDW1 1-305): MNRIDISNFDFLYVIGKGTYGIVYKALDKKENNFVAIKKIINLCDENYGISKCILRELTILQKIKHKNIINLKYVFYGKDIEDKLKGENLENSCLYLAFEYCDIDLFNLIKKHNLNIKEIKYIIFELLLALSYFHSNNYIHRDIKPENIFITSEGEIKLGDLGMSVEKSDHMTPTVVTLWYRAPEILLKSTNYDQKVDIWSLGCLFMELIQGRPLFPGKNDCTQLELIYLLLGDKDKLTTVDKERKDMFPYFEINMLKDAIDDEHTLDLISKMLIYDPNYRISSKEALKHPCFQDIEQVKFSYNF

outcome, inactive:
CCCCNCc1ccc(-c2nc(CN(Cc3ccc(Cl)c(Cl)c3)S(=O)(=O)c3ccc(NC(C)=O)cc3)cs2)cc1, CC(=O)Nc1nc(C(=O)Nc2cccc(-c3ccc4c(cnn4CC4CC4)c3)c2)cs1, CCc1c[nH]c2c(N3CCCC3=O)cc(C(=O)N[C@@H](Cc3ccccc3)[C@H](O)CNC(C)(C)CCCC(C)C)cc12, Nc1ncnc2cc(-c3cccc(S(N)(=O)=O)c3)sc12, COc1cc(F)c2ncc(Cl)c(C(O)CN3CCC(NC(=O)c4ccc5c(n4)NC(=O)CO5)CC3)c2c1 (stereo unspecified), CCN(CC)C(=S)N=Nc1c(O)[nH]c2c(C)cccc12, CCCCCCCCCn1c(NCc2cc(Cl)ccc2O)nc2ccccc21, CCCC(CNCc1cccc(C)c1)CNc1cc(=O)c2ccccc2[nH]1 (stereo unspecified), CCOc1ccc(-c2nonc2NC(=O)c2cccs2)cc1OCC, COc1ccc2nccc([C@@H](O)CN3CCC(NCc4[nH]c5ccccc5c4F)CC3)c2c1, CCc1c(CCNCCCCCCNCCc2ccc(OC)c(OC)c2CC)ccc(OC)c1OC, COc1ccc2nccc(NN=Cc3ccc(F)cc3)c2c1, COc1ccc(-c2ccccc2CNC2Cc3ccccc3C2)cc1S(=O)(=O)NCCN1CCCC1, Cc1ccc(N/C(N)=N/c2ncccc2OCc2c(F)cccc2Cl)cc1, Cc1nc(N)nc(N)c1-c1ccc(Br)cc1, CN(C)CCN(C)Cc1ccc(-c2ccc(NC(=O)c3cccc(Cl)c3)cc2)cc1
